# Vaccinia mCherry: qHTS for Stage-Specific Inhibitors of Vaccinia Orthopoxvirus: mCherry Reporter Primary qHTS; Potency, µM (titrated, usually from 36.5 µM), for inactives: at the top dose activity change, negative = inhibition, actives largely listed as inhibitors; Vaccinia virus mCherry reporter infection, fluorescence; actives 0.63% (n = 310,000); calls by dose curve; tested in A549 cells; further: potency means the concentration at half of the fitted maximal effect; nearly all actives have a fitted effect of over 35% in size
# VACV Venus inh: qHTS for Stage-Specific Inhibitors of Vaccinia Orthopoxvirus: Venus Reporter Primary qHTS; Vaccinia virus Venus reporter expression, fluorescence; Potency, µM (highest dose often 36.5 µM), for the others: at the highest dose activity change, negative = inhibition, actives largely listed as inhibitors; actives 0.46% (n = 330,000); AID 720580, 2013; calls by dose curve; tested in A549 cells; further: potency means the concentration at half of the fitted maximal effect; nearly all actives have a fitted effect of over 30% in size
# HCMV inh: qHTS Assay for inhibitors of the human cytomegalovirus (HCMV); HFF cells, HCMV-luciferase reporter, 72 h; stronger effect = lower value; actives 4.5% (n = 410,000); AID 1259415, 2018; activity change, negative = inhibition, % at 57.5 µM; in the data active means activity change below about -60%; inconclusive means no clear call, values can overlap the other calls; inactive means above about -39%
#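 Inhibition of viral replication was scored as loss of reporter luminescence in HFFs infected with HCMV-luciferase (MOI 1 PFU/cell) for 72 h; compounds tested at 2 doses, normalized to buffer and Salinomycin controls.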
# FMDV inh: High Throughput Screening for Foot and Mouth Disease Virus Antivirals; Potency, µM (doses to about 57.9 µM), inactives show at the top dose activity change, negative = inhibition, actives largely listed as inhibitors; FMDV antiviral cell-based qHTS; AID 1159524, 2015; actives 1.2% (n = 410,000); calls by dose curve; tested in HEK293T cells; further: read-out not given here; potency means the concentration at half of the fitted maximal effect; nearly all actives have a fitted effect of over 45% in size
# HCV inhibitor: qHTS Assay for Inhibitors of Hepatitis C Virus (HCV); Huh7.5.1 HCVcc-Cre infection, luciferase reporter, 44 h; Potency, µM (top dose mostly 41.8 µM), inactives show at the top dose activity change, negative = inhibition, most hits filed as inhibitors; actives 3.4% (n = 340,000); AID 651820, 2012; further: potency means the concentration at half of the fitted maximal effect
#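 After 44 h co-culture of compound, cells and HCVcc-Cre (~0.5 moi), substrate is added for 15 min at room temperature and luciferase measured over 15 sec. Cells were seeded at 1,000/well and pre-cultured 4 h.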
# Giardia FBPA inh: qHTS Assay for Inhibitors of Fructose-1,6-bisphosphate Aldolase from Giardia Lamblia | A8B2U2 | purified Giardia FBPA | Potency, µM (top dose mostly 59.6 µM), inactives show at the top dose activity, negative = inhibition, most hits filed as inhibitors | actives 0.71% (n = 290,000) | AID 2451, 2010; further: potency means the concentration at half of the fitted maximal effect; nearly all actives have a fitted effect of over 55% in size
# Target sequence (A8B2U2 whole entry, looked up): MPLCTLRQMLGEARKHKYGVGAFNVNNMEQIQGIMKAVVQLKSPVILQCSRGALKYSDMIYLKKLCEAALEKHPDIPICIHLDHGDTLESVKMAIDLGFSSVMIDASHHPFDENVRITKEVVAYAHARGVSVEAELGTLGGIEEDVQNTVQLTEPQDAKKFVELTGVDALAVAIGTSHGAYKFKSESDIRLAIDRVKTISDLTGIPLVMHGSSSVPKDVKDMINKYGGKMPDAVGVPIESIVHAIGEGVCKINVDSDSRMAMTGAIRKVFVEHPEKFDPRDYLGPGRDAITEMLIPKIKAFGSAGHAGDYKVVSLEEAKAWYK
#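 Giardia FBPA (40 nM reagent) was preincubated 10 min at RT with compound (up to 57.5 uM final), then substrate plus GAPDH/TPI/NAD/arsenate coupling system with diaphorase/resazurin was added; resorufin fluorescence (525/598 nm) was read after 20 min.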
# * marks the source's active call; other numbers are inactive results; i = inactive; u = inconclusive; x = no result shown; [ ] = dose if it differs, or a comment. Most compounds without a hit are left out; they make up all but 7.5% or so of the library. Unless noted, the call rests on the fitted dose curve; in most records, active means well fitted curve in the direction sought with a large enough effect; inconclusive means small, poorly fitted or top-dose-only effect, or another doubt; inactive means no such curve, though single readings can be large; an effect the other way counts as inactive or inconclusive. On the % scale 0 is the no-effect control and ±100 the full control effect.
SMILES,Vaccinia mCherry,VACV Venus inh,HCMV inh,FMDV inh,HCV inhibitor,Giardia FBPA inh
CSc1nnc(C(C)(C)C)c(=O)n1/N=C/c1ccc(C(C)C)cc1,-12.3%,0.7%,-63.3*,7.4%,9.8%,1.6%
O=C(O)c1cn(-c2ccc(F)cc2)c2cc(Cl)c(F)cc2c1=O,-2.4%,1.6%,-60.9*,-11.8%,0.1%,15.7%
O=C(c1cccc(S(=O)(=O)NCc2ccccc2)c1)N1CCN(c2ccccc2Cl)CC1,x,x,37.0,0.0%,11.2µM*,x
O=C(COc1ccc(C(=S)N2CCCC2)cc1)Nc1ccccc1C(F)(F)F,i,-21.3%,-65.4*,0.0%,-18.3%,2.3%
COC(=O)CC(=O)O[C@H]1C=C[C@@H](NC(=O)OC(C)(C)C)C1,-12.9%,1.5%,-16.1,-6.7%,31.6µM*,x
COc1cnc(-c2ccccn2)nc1Sc1ccc(F)cc1,u,u,u,-19.9%,0.562µM*,-20.5%
COc1cnc(-c2ccccn2)nc1N(C)c1ccccc1,u,u,-98.4*,8.4%,10µM*,-0.9%
COC(=O)c1[nH]c2c(c1C)C(=O)CC(c1cccs1)C2 (stereo not given),u,u,-75.7*,-4.1%,u,1.3%
COc1cccc2c1C(=O)c1c(O)c3c(c(O)c1C2=O)CC(O)(C(C)=O)CC3OC1CC(O)C(O)C(C)O1 (stereo not given),280.7%,i,-100.7*,-6.6%,u,x
Cc1c(C(=O)Nc2ccc(S(=O)(=O)N(C)C3CCN(C)CC3)cc2)oc2ccccc12,-10.4%,u,u,-22.8%,6.31µM*,x
NC(=O)CC(NC(=O)Cc1cccc2ccccc12)c1ccc(NCCc2ccccc2F)c([N+](=O)[O-])c1 (stereo not given),-10.6%,-27.3%,-80.8*,-7.1%,13.9%,-0.4%
O=C(C1CCN(c2ncnc3c2nc2n3CCCCC2)CC1)N1CCN(c2ccc(Cl)cc2)CC1,i,-6.7%,u,-4.0%,x,x
COc1ccc(-c2cccc(NC(=O)c3ccco3)c2)nn1,i,-5.3%,-34.0,-5.9%,-1.7%[8.37 µM],x
O=C(Cc1cnn(-c2ccccc2)c1)c1ccc(O)c(O)c1O,-15.0%,3.0%,52.3,2.0%,-19.8%,3.54µM*
CCOC(=O)C1=C(CS(=O)(=O)c2ccc(C(C)(C)C)cc2)NC(=O)NC1c1cccc(OC)c1 (stereo not given),-18.5%,-14.0%,-5.1,u,x,x
CC1(C)CC2CC(C)(CN2C(=S)Nc2ccccc2F)C1 (stereo not given),-2.7%,-4.8%,2.8,29.6%,16.6%,1.9%
O=C(CCN1C(=O)C2C3C=CC(C3)C2C1=O)Nc1nccs1 (stereo not given),-3.3%,-8.3%,-69.0*,-15.5%,24.7%,4.3%
O=C(CSc1ncnc2c1nnn2Cc1ccccc1F)N1CCN(c2ccccc2)CC1,x,1.7%,-15.7,35.5µM*,4.9%,1.0%
N#Cc1ccccc1CSc1nnc(-c2ccccc2)o1,12.3%,8.9%,101.4,38.8%,x,x
COc1ccc(Cn2nnnc2C(C(C)C)N2CCN(c3ccccc3OC)CC2)cc1 (stereo not given),x,u,-27.1,25.1µM*,u,-5.2%
NC(=O)CC(NC(=O)Cc1cccc2ccccc12)c1ccc(NCc2ccccc2)c([N+](=O)[O-])c1 (stereo not given),i,u,-7.9,-6.4%,0.1%,1.6%
CN(C)CCNC(=O)c1cc2c(s1)-c1ccccc1OC2,-26.3%,u,105.2,41.2%,25.1µM*,-10.5%
Cn1c(=O)c2c(-c3ccccc3)n3c(c2n(C)c1=O)C(c1ccc([N+](=O)[O-])cc1)Nc1ccccc1-3 (stereo not given),-20.9%,-12.3%,-68.0*,-29.3%,x,x
CN(C)c1ccc(N=Nc2ccc(/C=C/c3ccnc4ccccc34)cc2)cc1,100.3%,i,x,x,x,x
CCOC(=O)c1nn(-c2ccc(C)c(C)c2)c(=O)c2c(N)scc12,x,x,-20.8,-18.5%,6.31µM*,u
SMILES,Vaccinia mCherry,VACV Venus inh,HCMV inh,FMDV inh,HCV inhibitor,Giardia FBPA inh
O=C(NCCc1ccc2c(c1)OCCO2)c1cc(F)cc(F)c1,-16.3%,-15.9%,u,-7.1%,u,0.7%
COC(=O)[C@]1(C)N[C@H](CN(C)C(=O)c2ccc(C)cc2)[C@@H]2C(=O)N(Cc3ccccc3)C(=O)[C@@H]21,i,-18.2%,-3.5,-9.6%,0.9%,x
O=C(NC(=S)NCc1ccccc1)c1ccc2c(c1)OCO2,-13.7%,-4.9%,40.8,50.2%,9.1%,-3.9%
COc1ccccc1CN(C)CC(=O)Nc1cccc(S(=O)(=O)N2CCCC2)c1,-27.7%,-16.7%,-23.1,0.0%,u,x
COc1ccccc1NC(=O)COc1ccc(/C=N/NC(=O)CSCc2cc(C)cc(C)c2)cc1,-9.4%,4.9%,4.6,u,-27.4%,9.9%
CCOC(=O)C(=Cc1ccc(-n2ccnc2)cc1)C(=O)OCC,u,u,-86.2*,22.4µM*,u,-4.4%
CCC(=O)N1CCc2cc(S(=O)(=O)NCCC(=O)NC3CCCCCC3)ccc21,x,x,-23.1,5.7%,15.1%,-2.5%
CN1CCN(c2ncnc3scc(-c4ccccc4Cl)c23)CC1,u,-8.0%,-73.2*,u,-15.7%,1.4%
Cc1cccc(N2CCN(C(=O)C3CCN(C(=O)c4cc5sccc5n4C)CC3)CC2)c1C,-14.8%,-28.4%,-20.9,u,x,x
Nc1c(C(=O)Nc2ccc(Cl)c(C(F)(F)F)c2)sc2nc3c(cc12)N1CCC3CC1,u,u,-93.1*,u,x,x
Cn1c(=O)n(Cc2ccccc2)c(=O)c2c1nc1n2CCN1c1ccccc1,-2.6%,-1.6%,u,8.3%,x,x
C/C(N)=C(/C#N)C(=O)CSc1nc2cc(Cl)ccc2c(=O)n1Cc1ccco1,-1.7%,-16.8%,u,-23.9%,14.1µM*,0.1%
CC(=O)Nc1sc(N/N=C\c2ccccc2Cl)nc1-c1cccs1,11.2µM*,u,-83.4*,20.2%,-17.6%,-2.7%
O=C(OCc1nc2ccccc2s1)c1cccs1,x,x,-61.8*,11.2%,14.9%,-10.0%
CN(Cc1nccs1)C(=O)c1cc(COc2cccc3cnccc23)on1,x,x,-75.3*,u,6.31µM*,x
CCOC(=O)c1[nH]c2c(c1C)C(=O)CC(c1ccco1)C2 (stereo not given),u,u,-81.1*,0.0%,u,0.5%
Cn1c(-c2ccc3ccccc3n2)[n+](C)c2ccccc21,-7.6%[7.34 µM],-7.3%[7.34 µM],-71.9*,19.3%,u,-6.8%
CC(C(=O)O)N1C(=O)c2ccccc2C1=O (stereo not given),x,x,-99.0*,-9.8%,6.4%,2.8%

# From PubChem BioAssay
